A short description of assay [1]: ACEA_ER_80hr: ACEA Biosciences xCELLigence Real-Time Cell Analysis on Estrogen Receptor Agonism for Proliferation (AID 2282667; active = hit-call score of the fitted dose curve at least 0.9, where 1 is the maximum). Conditions: T47D proliferation, impedance (xCELLigence), 80 h. In outline: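 Real-time electrical impedance tracked growth of the human breast line T47D, with the 80 h post-dosing value used. Dosing spanned eight 1:4 steps down from a 100 uM final top concentration, run in duplicate.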

Assay [2] in a line: ATG_CRE_CIS: Attagene CIS-FACTORIAL HepG2 Assay for human cAMP Responsive Element (CRE) binding protein 3 (AID 2282926). The note with it: HepG2 CRE cis-reporter, Attagene multiplexed mRNA; actives raise or lower the signal. In outline: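 Human liver HepG2, transient MRTU transfection, 24 h compound exposure. Total RNA → oligo(dT) RT → PCR → 6-FAM primer extension → HpaI cut → CE. Activity called both directions vs DMSO.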

For assay [3], the target named is CCAAT/enhancer-binding protein beta (Homo sapiens) (UniProt P17676). The experiment in a line: ATG_C_EBP_CIS: Attagene CIS-FACTORIAL HepG2 Assay for human CCAAT/Enhancer Binding Protein (C/EBP) beta (AID 2282927). The note with it: HepG2 Attagene cis-factorial transcription factor reporter; actives raise or lower the signal. In outline: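 HepG2 transiently transfected with multiplexed reporter units under cis-regulatory promoters reporting endogenous C/EBPb activity. After 24 h exposure, reporter mRNA assayed by RT-PCR, fluorescent labelling, HpaI digestion and capillary electrophoresis; bidirectional fitting versus DMSO.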

A short description of assay [4]: ATG_CMV_CIS: Attagene CIS-FACTORIAL HepG2 Assay for human CMV (Internal Marker) (AID 2282928).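 Also: endpoint acts as a background internal control marker rather than a target.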 The note with it: HepG2 CMV promoter reporter, transcription factor profiling; actives raise or lower the signal. In outline: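 Endogenous transcription factor activity read in HepG2 via transfected cis-promoter reporter units. After 24 h dosing, reporter mRNA measured by RT-PCR/capillary electrophoresis; gain or loss of signal fit relative to DMSO.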

Assay [5] can be described thus: ATG_DR4_LXR_CIS: Attagene CIS-FACTORIAL HepG2 Assay for human Liver X Receptor (LXR), DR4 submotif (AID 2282929). The note with it: HepG2 Attagene DR4 cis-reporter, mRNA transcription; actives raise or lower the signal. In outline:
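Fluorescence intensity of labelled reporter cDNA fragments, separated by capillary electrophoresis, gives the signal. HepG2 cells bearing cis-regulated reporter constructs were treated 24 h; activity fitted bidirectionally relative to DMSO negative control.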

The target of assay [6] is Aryl hydrocarbon receptor (Homo sapiens) (UniProt P35869). Briefly: ATG_Ahr_CIS: Attagene CIS-FACTORIAL HepG2 Assay for human Aryl Hydrocarbon Receptor (Ahr) (AID 2282930). Conditions: HepG2 AhR cis-factorial reporter transcription; actives raise or lower the signal. In outline: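 HepG2 cells transiently transfected with cis-element-driven multiplexed reporter units; endogenous AhR activity read as reporter mRNA 24 h after dosing, via RT-PCR, 6-FAM labelling, HpaI digestion and capillary electrophoresis. Bidirectional fit relative to DMSO.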

Assay [7] can be described thus: ATG_AP_1_CIS: Attagene CIS-FACTORIAL HepG2 Assay for human Activator Protein 1 (AP-1) (AID 2282931). The note with it: HepG2 Attagene cis-factorial AP-1 reporter mRNA; actives raise or lower the signal. The method, boiled down:
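Multiplexed HepG2 reporter assay, 24 h dosing. mRNA induction detected by RT-PCR plus capillary electrophoresis. Activity fitted in both directions against DMSO.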

A short description of assay [8]: ATG_AP_2_CIS: Attagene CIS-FACTORIAL HepG2 Assay for human Activator Protein 2 (AP-2) (AID 2282932). The note with it: HepG2 AP-2 cis-reporter, Attagene transcription factor profiling; actives raise or lower the signal. In outline:
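HepG2 cells transiently transfected with cis-element reporter units and exposed for 24 h. Reporter mRNA measured by RT-PCR, FAM labelling, HpaI digestion and capillary electrophoresis. Changes in either direction fitted relative to DMSO.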

The nature of assay [9]: ATG_BRE_CIS: Attagene CIS-FACTORIAL HepG2 Assay for human Bone Morphogenetic Protein (BMP) Response Element (BRE) (AID 2282933). Conditions: HepG2 BMP response element reporter, Attagene transcription factor profiling; actives raise or lower the signal. In outline:
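HepG2 cells transiently transfected with CIS reporter units (endogenous TF activity, BMP response element), dosed 24 h. Reporter mRNA quantified by RT-PCR, fluorescent labelling and capillary electrophoresis; bidirectional fit vs DMSO baseline.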

Assay [10] deals with Transcription factor E2F1 (Homo sapiens) (UniProt Q01094). Briefly: ATG_E2F_CIS: Attagene CIS-FACTORIAL HepG2 Assay for human E2F Transcription Factor 1 (AID 2282935). Conditions: HepG2 Attagene cis-reporter, E2F reporter RNA transcripts; actives raise or lower the signal. The method, boiled down: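 Endogenous E2F1 activity read through cis-promoter reporter units transfected into HepG2. After 24 h compound treatment, reporter mRNA measured by RT-PCR, HpaI digestion and capillary electrophoresis. Bidirectional fit versus DMSO.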

Assay [11] can be described thus: ATG_E_Box_CIS: Attagene CIS-FACTORIAL HepG2 Assay for human Enhancer Box (E-box) (AID 2282936). Conditions: HepG2 E-box cis-reporter transcription, actives raise or lower the signal. In outline: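 HepG2 cells transiently transfected with multiplexed cis-element reporter units, dosed 24 h; reporter mRNA quantified by RT-PCR, 6-FAM labelling, HpaI digestion and capillary electrophoresis. E-box (USF1) signal fitted bidirectionally vs DMSO.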

Assay [12] in a line: ATG_M_61_CIS: Attagene CIS-FACTORIAL HepG2 Assay for M61 Transcription Factor (Internal Marker) (AID 2282937). The note with it: HepG2 Attagene CIS-FACTORIAL M61 internal marker reporter; actives raise or lower the signal. In outline: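 Endogenous transcription factor activity in HepG2 is read through transiently transfected cis-element reporter units. After 24 h dosing, RNA undergoes reverse transcription, PCR and primer extension with 6-FAM before capillary electrophoresis; DMSO-referenced bidirectional fit.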

Assay [13] in a line: ATG_EGR_CIS: Attagene CIS-FACTORIAL HepG2 Assay for human Early Growth Response 1 (EGR1) (AID 2282938). The note with it: HepG2 Attagene CIS-FACTORIAL EGR reporter mRNA; actives raise or lower the signal. The method, boiled down: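 Activity is taken as induction or loss of reporter mRNA versus DMSO, fitted bidirectionally. Transcripts from cis-regulated reporter units in transiently transfected HepG2 were measured after 24 h by RT-PCR with capillary electrophoresis.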

A short description of assay [14]: ATG_M_19_CIS: Attagene CIS-FACTORIAL HepG2 Assay for M19 Transcription Factor (Internal Marker) (AID 2282939). Conditions: HepG2 Attagene CIS-FACTORIAL M19 internal marker reporter; actives raise or lower the signal. The method, boiled down:
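HepG2 cells transiently transfected with cis-regulated multiplexed reporter units, dosed 24 h. Reporter mRNA quantified by RT-PCR and capillary electrophoresis; internal background marker fitted bidirectionally versus DMSO.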

Assay [15] can be described thus: ATG_ERE_CIS: Attagene CIS-FACTORIAL HepG2 Assay for Estrogen Response Element (ERE) (AID 2282940). Conditions: HepG2 ERE cis-reporter, Attagene RNA transcript; actives raise or lower the signal. In outline: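 HepG2 cells transiently transfected with multiplexed cis-element reporter units, measuring endogenous transcription factor activity; ERE reporter mRNA quantified after 24 h exposure by RT-PCR, fluorescent labelling, HpaI digestion and capillary electrophoresis. Bidirectional change versus DMSO.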

The nature of assay [16]: ATG_Ets_CIS: Attagene CIS-FACTORIAL HepG2 Assay for human Erythroblast Transformation Specific (ETS) (AID 2282941). Conditions: HepG2 ETS cis-reporter transcription, actives raise or lower the signal. The method, boiled down:
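Steps: transfect HepG2 with multiple reporter units; treat compound 24 h; isolate RNA, DNase-treat, reverse-transcribe; PCR-amplify, label with 6-FAM, digest with HpaI; separate by capillary electrophoresis. Activity fitted both directions versus DMSO.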

Assay [17] deals with Hepatocyte nuclear factor 3-beta (Homo sapiens) (UniProt Q9Y261). Briefly: ATG_FoxA2_CIS: Attagene CIS-FACTORIAL HepG2 Assay for human Forkhead box A2 (FOXA2) (AID 2282942). The note with it: HepG2 cis-reporter transcription factor activity, 24 h; actives raise or lower the signal. In outline:
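Reporter transcript induction is measured by fluorescence after capillary electrophoresis of RT-PCR products from HepG2 cells exposed 24 h. Cis-regulated reporter units report endogenous factor activity; curves fitted both directions against DMSO.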

Assay [18] in a line: ATG_FoxO_CIS: Attagene CIS-FACTORIAL HepG2 Assay for human Forkhead box O (FoxO) (AID 2282943). Conditions: HepG2 Attagene cis-reporter, FoxO element, mRNA; actives raise or lower the signal. The method, boiled down:
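HepG2 cells transiently transfected with cis-element-driven reporter units report endogenous FoxO activity. After 24 h chemical exposure, reporter mRNA quantified by RT-PCR, fluorescent labeling, HpaI digestion and capillary electrophoresis; bidirectional fit versus DMSO.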

Assay [19] can be described thus: ATG_GATA_CIS: Attagene CIS-FACTORIAL HepG2 Assay for human GATA Binding Protein (AID 2282944). The note with it: HepG2 GATA cis-element reporter, Attagene multiplex mRNA; actives raise or lower the signal. In outline: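 HepG2 cells transiently transfected with multiplexed cis-element reporter units measure endogenous GATA activity; after 24 h compound exposure, reporter mRNA quantified by RT-PCR and capillary electrophoresis. Changes fitted in both directions vs DMSO.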

The text below walks through data of PubChem BioAssay (EPA / NIEHS).

The structures appear in SMILES notation. Inconclusive results are not listed. Calls of active or inactive are those of the source. The calls were made as follows, unless noted: active = hit-call score of the fitted dose curve at least 0.9, where 1 is the maximum; inactive = score below 0.9.

Aryl hydrocarbon receptor (Homo sapiens), sequence (P35869 whole entry, looked up): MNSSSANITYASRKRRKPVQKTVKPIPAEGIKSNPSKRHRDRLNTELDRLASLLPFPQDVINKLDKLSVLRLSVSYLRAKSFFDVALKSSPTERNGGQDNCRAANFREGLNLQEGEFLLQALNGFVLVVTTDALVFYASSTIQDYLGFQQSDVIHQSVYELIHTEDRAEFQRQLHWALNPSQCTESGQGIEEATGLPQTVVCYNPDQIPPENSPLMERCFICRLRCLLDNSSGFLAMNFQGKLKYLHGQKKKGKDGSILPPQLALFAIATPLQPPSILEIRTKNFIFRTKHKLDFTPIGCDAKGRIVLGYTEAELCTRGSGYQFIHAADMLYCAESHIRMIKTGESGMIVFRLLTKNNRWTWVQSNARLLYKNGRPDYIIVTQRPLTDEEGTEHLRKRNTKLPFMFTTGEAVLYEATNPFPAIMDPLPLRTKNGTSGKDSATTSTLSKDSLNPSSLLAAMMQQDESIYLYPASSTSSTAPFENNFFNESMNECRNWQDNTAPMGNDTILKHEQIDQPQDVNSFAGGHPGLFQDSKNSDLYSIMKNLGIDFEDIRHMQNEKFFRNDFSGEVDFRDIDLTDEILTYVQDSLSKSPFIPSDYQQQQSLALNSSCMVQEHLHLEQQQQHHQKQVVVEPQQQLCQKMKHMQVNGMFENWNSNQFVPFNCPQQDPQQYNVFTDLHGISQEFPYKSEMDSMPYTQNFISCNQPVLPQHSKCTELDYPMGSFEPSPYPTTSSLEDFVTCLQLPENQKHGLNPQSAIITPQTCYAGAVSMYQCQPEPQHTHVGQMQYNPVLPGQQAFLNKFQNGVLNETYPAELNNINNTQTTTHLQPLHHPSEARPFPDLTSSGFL
Transcription factor E2F1 (Homo sapiens), sequence (Q01094 whole entry, looked up): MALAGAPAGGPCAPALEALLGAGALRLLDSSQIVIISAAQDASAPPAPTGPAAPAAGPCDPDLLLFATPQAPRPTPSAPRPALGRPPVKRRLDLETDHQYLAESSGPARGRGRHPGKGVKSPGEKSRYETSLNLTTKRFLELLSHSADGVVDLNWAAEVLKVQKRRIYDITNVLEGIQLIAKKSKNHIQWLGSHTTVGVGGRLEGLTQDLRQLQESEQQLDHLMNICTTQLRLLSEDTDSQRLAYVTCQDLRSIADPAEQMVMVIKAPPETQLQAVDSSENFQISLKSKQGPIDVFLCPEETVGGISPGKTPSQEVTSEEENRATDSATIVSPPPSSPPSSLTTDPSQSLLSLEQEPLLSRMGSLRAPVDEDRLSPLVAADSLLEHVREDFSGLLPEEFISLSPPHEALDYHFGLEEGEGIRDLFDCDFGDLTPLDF
CCAAT/enhancer-binding protein beta (Homo sapiens), sequence (P17676 whole entry, looked up): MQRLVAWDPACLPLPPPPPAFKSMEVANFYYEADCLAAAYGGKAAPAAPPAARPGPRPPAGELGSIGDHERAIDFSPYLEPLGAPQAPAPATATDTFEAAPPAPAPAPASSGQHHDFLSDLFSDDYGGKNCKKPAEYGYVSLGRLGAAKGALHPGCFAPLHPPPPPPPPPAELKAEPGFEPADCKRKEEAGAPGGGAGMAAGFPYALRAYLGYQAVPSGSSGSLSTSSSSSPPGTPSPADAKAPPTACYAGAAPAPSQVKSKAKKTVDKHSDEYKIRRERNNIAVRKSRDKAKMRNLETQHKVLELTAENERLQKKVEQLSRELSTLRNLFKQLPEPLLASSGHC
Hepatocyte nuclear factor 3-beta (Homo sapiens), sequence (Q9Y261 whole entry, looked up): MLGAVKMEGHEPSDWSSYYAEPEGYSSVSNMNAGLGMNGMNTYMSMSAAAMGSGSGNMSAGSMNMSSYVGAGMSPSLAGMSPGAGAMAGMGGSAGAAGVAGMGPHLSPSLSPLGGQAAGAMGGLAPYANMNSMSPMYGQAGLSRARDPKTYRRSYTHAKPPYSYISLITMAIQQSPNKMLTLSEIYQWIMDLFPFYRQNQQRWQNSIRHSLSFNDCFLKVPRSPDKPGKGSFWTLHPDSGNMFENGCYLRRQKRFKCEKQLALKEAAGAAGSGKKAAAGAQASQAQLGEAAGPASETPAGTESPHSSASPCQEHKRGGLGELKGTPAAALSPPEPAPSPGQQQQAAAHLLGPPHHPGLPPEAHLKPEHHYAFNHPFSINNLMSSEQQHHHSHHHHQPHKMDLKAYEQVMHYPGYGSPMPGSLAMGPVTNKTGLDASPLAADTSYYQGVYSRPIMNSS

As a reminder, the AC50 is the concentration at which the activity in the assay is half-maximal. As for `C=CC(=O)OCC(F)(F)C(F)(F)C(F)(F)C(F)(F)C(F)(F)C(F)(F)C(F)(F)C(F)F`, the result in assay [1], in assay [2], in [3], in assay [4], in assay [6] and in [7] was inactive. The outcome in assay [8], in [9], in [10], in [11], in assay [12] and in assay [13] was inactive. For the same compound, the result in [14], in assay [16], in [17], in assay [18] and in assay [19] was inactive. In addition, the results for the AC50 in [5] and in assay [15] were 232 µM (active) and 5.14 µM (active), respectively.

Consider `NCC(F)(F)C(F)(F)C(F)(F)C(F)(F)C(F)(F)C(F)(F)C(F)(F)C(F)(F)F`, for which the compound was classed as inactive in assay [1], in assay [2], in assay [3], in [4], in [5] and in assay [6]. The outcome in [7], in assay [8], in assay [9], in [10], in assay [11] and in [12] was inactive. Besides, the result in assay [13], in assay [14], in [15], in assay [16], in [17] and in [18] was inactive. In addition, in assay [19], the compound was classed as inactive.

For `C=C(C)CCCC`, the compound was called inactive in assay [1], in assay [2], in assay [3], in assay [4], in assay [5] and in assay [6]. The result in [7], in assay [8], in assay [9], in [10], in [11] and in assay [12] was inactive. Further, the call in [13], in assay [15], in [16], in [17], in assay [18] and in [19] was inactive.

Consider `O=C(c1ccccc1)c1ccc(Cl)cc1`, for which the call in [1], in [2], in assay [3], in assay [4], in assay [5] and in assay [6] was inactive. For the same compound, the call in assay [7], in [8], in assay [9], in assay [10], in assay [11] and in assay [12] was inactive. Further, the compound was classed as inactive in assay [13], in assay [14], in assay [16], in assay [17], in assay [18] and in assay [19]. Also, the AC50 in assay [15] was 44.4 µM (active).

Take `O=C(Cl)C(F)(F)C(F)(F)C(F)(F)C(F)(F)C(F)(F)C(F)(F)F`: the result in [1], in [2], in assay [3], in [4], in assay [5] and in [6] was inactive. Moreover, the call in assay [8], in assay [9], in assay [10], in assay [11], in assay [12] and in assay [13] was inactive. The compound was classed as inactive in assay [15], in assay [16], in assay [17], in [18] and in [19]. Besides, the AC50 in [7] is 159 µM (active).

On to `CC(C)OC=O`, for which the compound was called inactive in assay [1], in assay [2], in [3], in [4], in assay [5] and in assay [6]. In addition, the compound was called inactive in assay [7], in assay [8], in assay [9], in assay [10], in assay [11] and in [12]. In addition, the result in assay [13], in assay [14], in assay [15], in assay [16], in assay [17] and in assay [18] was inactive. Besides, the outcome in [19] was inactive.

Regarding `CC(C)C(=O)OCc1ccccc1`, the call in assay [1], in assay [2], in assay [3], in [4], in [5] and in assay [6] was inactive. Also, the result in assay [7], in assay [8], in assay [9], in [10], in assay [11] and in assay [12] was inactive. The result in assay [13], in [14], in [15], in assay [16], in assay [17] and in assay [18] was inactive. Moreover, the result in [19] was inactive.
